# JMJD2A Tudor = inhibitors of human JMJD2A Tudor domain | O75164 | AlphaScreen JMJD2A-Tudor / H3K4me3 peptide binding | Potency, µM (top dose mostly 114 µM), without a hit: top-dose activity change, negative = inhibition, actives largely listed as inhibitors | actives 4.4% (n = 390,000) | AID 504339; also: % is scaled to controls: 0 for no effect and ±100 for the full control effect; nearly all actives have a fitted effect of over 50% in size
# HP1b binding inh = blocks HP1-beta chromodomain binding to methylated histone tails. P83916. AID 540317. AlphaScreen HP1-beta / biotin-H3K9me3 peptide binding. actives 0.56% (n = 390,000). Potency, µM (titrated, usually from 114 µM), for inactives: at the top dose activity change, negative = inhibition, most hits filed as inhibitors; also: nearly all actives have a fitted effect of over 70% in size
# Target sequence (P83916 whole entry, looked up): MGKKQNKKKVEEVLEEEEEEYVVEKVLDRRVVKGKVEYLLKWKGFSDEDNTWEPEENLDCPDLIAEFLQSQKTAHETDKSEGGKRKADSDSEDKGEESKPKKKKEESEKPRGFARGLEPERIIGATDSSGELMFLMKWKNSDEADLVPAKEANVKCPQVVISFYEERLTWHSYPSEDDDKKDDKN
#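 HP1-beta protein (50 nM final) preincubated 30 min at room temperature with biotinylated H3(1-18)K9me3 peptide (50 nM) in PBS pH 7.4, 0.01% Tween-20, then compound added for 30 min. AlphaScreen streptavidin donor/nickel chelate acceptor beads (10 ug/mL final), 30 min dark, luminescence read.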
# BAZ2B block = inhibitors of human BAZ2B bromodomain | Potency, µM (doses to about 114 µM), for inactives: at the highest dose activity change, negative = inhibition, usual class: inhibitors | Q9UIF8 | actives 4.4% (n = 360,000) | AlphaScreen BAZ2B-H3K14Ac peptide displacement; also: % is scaled to controls: 0 for no effect and ±100 for the full control effect; nearly all actives have a fitted effect of over 60% in size
#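 Protein-peptide AlphaScreen: BAZ2B 50 nM, b-H3K14Ac 50 nM, 1x PBS pH 7.4 + 0.01% Tween-20. Preincubation 30 min RT; cpd 30 min RT (top 110 uM); beads 20 min RT, light-protected.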
# G9a block = G9a (human) methyltransferase inhibition; Q96KQ7; G9a H3K9 monomethylation, AlphaScreen, 2 h; Potency, µM (top dose mostly 102 µM), for the others: top-dose activity, negative = inhibition, usual class: inhibitors; actives 8.8% (n = 350,000); AID 504332; also: % is scaled to controls: 0 for no effect and ±100 for the full control effect; nearly all actives have a fitted effect of over 75% in size
# Target sequence (Q96KQ7 913-1193 limits assumed): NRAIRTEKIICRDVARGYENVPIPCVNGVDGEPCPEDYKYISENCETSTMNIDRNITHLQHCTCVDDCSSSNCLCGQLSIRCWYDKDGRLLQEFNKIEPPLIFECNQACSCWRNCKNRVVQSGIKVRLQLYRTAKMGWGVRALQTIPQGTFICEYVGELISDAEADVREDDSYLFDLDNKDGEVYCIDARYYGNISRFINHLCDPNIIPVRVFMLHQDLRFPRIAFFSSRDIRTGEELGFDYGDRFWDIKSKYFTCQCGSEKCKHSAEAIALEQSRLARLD
#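 AlphaScreen read-out: biotin-H3K9 peptide (500 nM) methylation by 20 nM enzyme with 20 uM SAM, 2 h at room temperature after 15 min compound preincubation; anti-monomethyl H3K9 antibody plus donor/acceptor beads, 10 min dark.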
# L3MBTL1 block = L3MBTL1 (human) inhibition. Potency, µM (top dose mostly 57.1 µM), inactives show top-dose activity, negative = inhibition, usual class: inhibitors. Q9Y468. AID 485360. AlphaScreen L3MBTL1–H3K9me1 peptide binding. actives 0.66% (n = 230,000); also: % is scaled to controls: 0 for no effect and ±100 for the full control effect; nearly all actives have a fitted effect of over 60% in size
#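 AlphaScreen proximity signal between nickel-chelate acceptor and streptavidin donor beads (final 10 ug/mL) reports binding of 50 nM L3MBTL1 to 75 nM biotin-H3 K9me1 peptide; complex incubated with compounds 30 min at room temperature; cefsulodin titration as control.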
# * marks the source's active call; other numbers are inactive results; ? = inconclusive; . = not tested or not shown; [ ] = remark or other dose. In the library only some 11% were active in any assay of this set; here they are far more common. Calls follow the shape of the dose curve; as a rule, active = well fitted inhibition curve with a large enough effect; inconclusive = small, poorly fitted or top-dose-only effect; inactive = no such curve, though single readings can be large or run the other way. Potency is read from the fitted curve at half-maximal effect.
SMILES,JMJD2A Tudor,HP1b binding inh,BAZ2B block,G9a block,L3MBTL1 block
CCC(=O)N1CCc2cc(CNS(=O)(=O)c3cc(OC)ccc3OC)ccc21,-7%,24%,26%,9%[59 µM],.
Cc1nc2nc(CC(=O)O)[nH]n2c(=O)c1[N+](=O)[O-],18µM*,20%,-16%,-12%[12.7 µM],9%
CCN1CCN(c2ccc(NC(=O)c3ccc(Br)o3)cc2)CC1,-11%,23%,-20%,-2%,.
COc1ccc(N2CCN(CC(=O)c3ccccc3)CC2)cc1,?,-2%,-21%,11µM*,.
COc1ccc(-c2cc(C3C4C=CCCC4(C)C(=O)N3Cc3ccccc3)ccc2F)cc1 (centres undefined),-21%,15%,.,.,.
COc1ccc2sc(N(Cc3cccnc3)C(=O)C3COc4ccccc4O3)nc2c1 (centres undefined),-11%,15%,-6%,3%[59 µM],.
S=c1nccc(-c2ccc(Cl)cc2)[nH]1,-20%,13%,13%,-31%,1%
CC1(C)NC(=O)N(CCOc2cccc(Cl)c2Cl)C1=O,-2%,64%,7%,8%[59 µM],0%
CC(=O)Nc1nnc(-c2ccc(Cl)s2)o1,-28%,20%,-31%,14µM*,-13%
C/C(=N/NC(=O)c1ccc(C(C)(C)C)cc1)c1ccccn1,45µM*,20%,.,.,.
O=C(NCCCc1ccccc1)c1cccc(NC(=O)C2CC2)c1,-27%,17%,.,.,.
Cc1cccc(NC(=O)C2CC(=O)n3cnnc3S2)c1 (centres undefined),35µM*,-46%,?,?,.
Cc1cc(C)c2c(=O)n(CC(=O)Nc3ccc(Br)c(C)c3)sc2n1,2.5µM*,?,?,0.32µM*,3%
COC1=CC(=O)C(OC)=C(OC)C1=O,-5%,32%,.,.,.
O=C(c1ccccc1)N1CCN(Cc2c[nH]c3ccccc23)CC1,-8%,48%,2%,3%[59 µM],-2%
CC1(C)S[C@@H]2[C@H](NC(=O)COc3ccccc3)C(=O)N2[C@H]1C(=O)O,.,.,.,33%[59 µM],.
CCN(CC)c1ccc(S(=O)(=O)N2CCOCC2)cc1NC(=O)CNCc1cccc(Cl)c1,50µM*,?,.,.,.
CCSC1=NC(C)(C)C=C(/C=C/c2ccc(Cl)cc2Cl)N1,-29%,-17%,-7%,50µM*,.
COc1ccccc1C1NC(c2ccc3c(c2)OCO3)=CC(c2ccccc2O)N1 (centres undefined),-9%[57.1 µM],2%[57 µM],.,.,.
CN(C(=O)Cn1c(=O)n(CCC(=O)NCc2ccc3c(c2)OCO3)c(=O)c2sccc21)c1ccccc1,2%,37%,-1%,5%[59 µM],.
FC(F)(F)c1cccc(N2CCC(N=CN3CCCCCC3)=N2)c1,-15%[11.4 µM],?,40µM*,40µM*,.
Cc1sc2nc(-c3ccccn3)[nH]c(=O)c2c1-c1ccccc1,-14%,18%,-3%,10µM*,-32%
CCC1(C)NC(=O)N(CC(=O)Nc2sc3c(c2C(=O)OC)CCCCC3)C1=O (centres undefined),?,-24%,-26%,50µM*,1%
CCOc1ccc(S(=O)(=O)N(C(=O)c2ccncc2)c2ccc3oc(C)c(C(=O)OC)c3c2)cc1,-17%,14%,-22%,?,.
COc1ccc(N=C(C)C2=C(O)c3ccccc3C2=O)cc1,?,7%,?,1%[59 µM],-6%
SMILES,JMJD2A Tudor,HP1b binding inh,BAZ2B block,G9a block,L3MBTL1 block
Cc1cc2c(s1)c1cnn(Cc3ccc(F)c(F)c3F)c(=O)c1n2C,-1%,.,.,.,.
CC(C)OCCCn1c(=S)[nH]c2ncccc2c1=O,?,-6%,-7%,50µM*,-2%
Cc1ccc(C)c(S(=O)(=O)N2CCN(C(=O)c3cccnc3)CC2)c1,0%,70%,7%,95%,.
CC(=O)c1ccc(C(=O)N(Cc2cccnc2)c2nc3c(C)c(C)ccc3s2)cc1,-26%,16%,-31%,-45%[59 µM],.
COc1ccc(C2Nc3ccccc3C(=O)N2Cc2ccccc2)cc1COc1ccccc1F (centres undefined),2%[57.1 µM],15%[57 µM],.,.,.
COc1cccc(C2Nc3cc(Cl)c(S(N)(=O)=O)cc3S(=O)(=O)N2)c1 (centres undefined),50µM*,-16%,1%,1%[59 µM],.
CC(C)=NOc1nc(N(C)C)nc(N2CCOCC2)n1,56µM*,-1%,-14%,27%,-6%
Cc1cc(OCCN2CC(C)OC(C)C2)ccc1[N+](=O)[O-] (centres undefined),2.8µM*,?,?,13µM*,3%
CCCN1CCN(c2ncnc3sc(C(=O)Nc4ccc(N(CC)CC)cc4C)c(C)c23)CC1,50µM*,?,28µM*,14µM*,.
Cc1cc(C)c2c(N)c(C(=O)c3ccccc3)sc2n1,8%,82%,8%,.,23%
Nn1cnnc1N/N=C/c1ccc(F)cc1,-11%,65%,2%,45µM*,-2%
CC(=O)c1c(C)[nH]c(C(=O)OCC(=O)C(C)(C)C)c1C,-26%,16%,?,-13%[2.33 µM],2%
COc1ccc(CCC(=O)NNC(=O)c2ccc(OC)cc2)cc1,-10%,-4%,7%,32%,.
Cc1cc(Nc2ccccc2)n(-c2ccc(Br)cc2)n1,6%,17%,8%,50µM*,.
N/C(=N\N=C/c1ccc(F)cc1)N/N=C\c1ccc(F)cc1,?,-8%,?,50µM*,11%
O=C(CC1OC(=O)c2ccccc21)Nc1ccc(Cl)c(S(=O)(=O)N2CCCCC2)c1 (centres undefined),-22%,3%,1%,14µM*,-5%
COc1ccc(-c2cc(-c3ccccc3)nc(SCC(=O)Nc3ccccc3C)c2C#N)cc1,-11%,-12%,-14%,13µM*,.
NCCCC[C@@H]1NC(=O)[C@H](CCC(=O)O)NC(=O)c2cc([N+](=O)[O-])cc(I)c2SC[C@@H](C(=O)NCC(N)=O)NC1=O,22µM*,24%,?,3.2µM*,7%
O=C(CN1C(=O)S/C(=C\c2cc(Cl)c(O)c(Cl)c2)C1=O)Nc1ccccc1,?,-16%,45µM*,.,-5%
O=C(CN1CCCCCCC1)N/N=C/c1ccccc1F,71µM*,-3%,56µM*,13µM*,-12%
O=C(Cn1c2[n+](c3ccc(C(F)(F)F)cc31)CCCCC2)Nc1ccc(Br)cc1,-4%,38%,?,35µM*,.
Cc1cccc(N2C(=O)C=CC2=O)c1,20µM*,?,.,.,.
Cc1ccc(C)c(OCCC(=O)OCC(=O)Nc2cc(S(=O)(=O)N3CCCCC3)ccc2C)c1,-19%,3%,.,.,-3%
CC(C)NC(=O)NC(=O)CSc1nnc(-c2c[nH]c3ccccc23)o1,-8%,19%,-24%,4%,.
CC1CCc2cc(F)cc3c2N1C(=O)C(C(=O)Nc1cnccn1)C3=O (centres undefined),-18%,-17%,.,.,.

# Screening data: PubChem BioAssay, National Center for Advancing Translational Sciences (NCATS)
